Laboratory results reported in PubChem BioAssay AID1159580 (chemical genetic matrix, 2015).
About 2,000 (36%) of roughly 5,500 compounds were called active. Roughly 18% stayed inconclusive and do not appear here. Rule as the data show it: active = normalized growth mostly below about 0.91 (no sharp cut-off); inconclusive = no clear call, values can overlap the other calls; inactive = mostly above about 0.92. The list shows a part of the results.

Test: chemical genetic growth profiling, strain panel (AID 1159580);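 also: tested at 20 µM; growth read once vehicle control cultures reached saturation at 30 °C; 1 = growth at the plate median or of vehicle wells; lower values mean less growth of the strain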
Conditions: growth OD

Measured: normalized growth

O=C(CCc1ccc(O)cc1)c1c(O)cc(O)cc1O[C@@H]1O[C@H](CO)[C@@H](O)[C@H](O)[C@H]1O
inactive: S. cerevisiae deletion strains, locus YJR075W, strain HOC1, hits give low values 1.05 | S. cerevisiae deletion strains, locus YKL009W, strain mrt4, hits give low values 0.978 | S. cerevisiae deletion strains, locus YKL068W, hits give low values 1 | S. cerevisiae deletion strains, locus YKL085W, strain MDH1 (second series), hits give low values 0.988 | S. cerevisiae deletion strains, locus YKL085W, strain MDH1, hits give low values 0.988 | S. cerevisiae deletion strains, locus YKL160W, strain elf1, hits give low values 1.01 | S. cerevisiae deletion strains, locus YKR001C, strain vps1, hits give low values 1 | S. cerevisiae deletion strains, locus YKR026C, strain gcn3, hits give low values 1.01 | S. cerevisiae deletion strains, locus YKR091W, strain srl3, hits give low values 1.01 | S. cerevisiae deletion strains, locus YLL001W, strain dnm1, hits give low values 1.01 | S. cerevisiae deletion strains, locus YLL026W, hits give low values 1.02 | S. cerevisiae deletion strains, locus YLL041C, strain sdh2, hits give low values 1.01 | S. cerevisiae deletion strains, locus YLR027C, strain aat2, hits give low values 1.01 | S. cerevisiae deletion strains, locus YLR039C, strain RIC1, hits give low values 1.08 | S. cerevisiae deletion strains, locus YLR058C, strain SHM2, hits give low values 1.01 | S. cerevisiae deletion strains, locus YLR102C, strain apc9, hits give low values 1.01 | S. cerevisiae deletion strains, locus YLR113W, strain HOG1, hits give low values 0.956 | S. cerevisiae deletion strains, locus YLR221C, strain rsa3, hits give low values 1.02 | S. cerevisiae deletion strains, locus YLR258W, strain gsy2, hits give low values 1.04 | S. cerevisiae deletion strains, locus YLR262C, strain YPT6 (second series), hits give low values 1.02 | S. cerevisiae deletion strains, locus YLR262C, strain YPT6, hits give low values 1.14 | S. cerevisiae deletion strains, locus YLR268W, strain sec22, hits give low values 1 | S. cerevisiae deletion strains, locus YLR320W, strain mms22, hits give low values 1.02 | S. cerevisiae deletion strains, locus YLR330W, strain CHS5, hits give low values 1.01 | S. cerevisiae deletion strains, locus YLR342W, strain FKS1 (second series), hits give low values 1.01 | S. cerevisiae deletion strains, locus YLR342W, strain FKS1, hits give low values 1.02 | S. cerevisiae deletion strains, locus YLR357W, strain rsc2, hits give low values 1 | S. cerevisiae deletion strains, locus YLR370C, strain arc18, hits give low values 1.01 | S. cerevisiae deletion strains, locus YLR371W, strain rom2, hits give low values 0.997 | S. cerevisiae deletion strains, locus YLR384C, strain iki3, hits give low values 1.03 | S. cerevisiae deletion strains, locus YLR418C, strain cdc73, hits give low values 1.03 | S. cerevisiae deletion strains, locus YML016C, strain PPZ1, hits give low values 1.02 | S. cerevisiae deletion strains, locus YML032C, strain rad52, hits give low values 0.986 | S. cerevisiae deletion strains, locus YML120C, strain ndi1, hits give low values 1.01 | S. cerevisiae deletion strains, locus YML124C, strain tub3, hits give low values 0.993 | S. cerevisiae deletion strains, locus YMR058W, strain fet3, hits give low values 1.02 | S. cerevisiae deletion strains, locus YMR078C, strain ctf18, hits give low values 0.991 | S. cerevisiae deletion strains, locus YMR125W, strain sto1, hits give low values 1.02 | S. cerevisiae deletion strains, locus YMR129W, hits give low values 1.01 | S. cerevisiae deletion strains, locus YMR205C, strain PFK2, hits give low values 1.02 | S. cerevisiae deletion strains, locus YMR223W, strain ubp8, hits give low values 0.992 | S. cerevisiae deletion strains, locus YMR231W, strain pep5, hits give low values 1.01 | S. cerevisiae deletion strains, locus YMR263W, strain SAP30, hits give low values 1.03 | S. cerevisiae deletion strains, locus YMR307W, strain GAS1, hits give low values 1.23 | S. cerevisiae deletion strains, locus YNL067W, strain RPL9B, hits give low values 1.04 | S. cerevisiae deletion strains, locus YNL071W, strain lat1, hits give low values 1.01 | S. cerevisiae deletion strains, locus YNL153C, strain GIM3, hits give low values 1.04 | S. cerevisiae deletion strains, locus YNL183C, strain NPR1, hits give low values 0.937 | S. cerevisiae deletion strains, locus YNL209W, strain ssb2, hits give low values 1.01 | S. cerevisiae deletion strains, locus YNL233W, strain BNI4, hits give low values 1.03 | S. cerevisiae deletion strains, locus YNL248C, strain rpa49, hits give low values 1.01 | S. cerevisiae deletion strains, locus YNL250W, strain rad50, hits give low values 0.986 | S. cerevisiae deletion strains, locus YNL271C, strain bni1, hits give low values 0.992 | S. cerevisiae deletion strains, locus YNL298W, strain CLA4, hits give low values 0.998 | S. cerevisiae deletion strains, locus YNL307C, strain MCK1, hits give low values 0.991 | S. cerevisiae deletion strains, locus YNL322C, strain KRE1 (second series), hits give low values 1.02 | S. cerevisiae deletion strains, locus YNL322C, strain KRE1, hits give low values 1.02 | S. cerevisiae deletion strains, locus YNR049C, strain mso1, hits give low values 1.02 | S. cerevisiae deletion strains, locus YNR052C, strain pop2, hits give low values 0.982 | S. cerevisiae deletion strains, locus YOL012C, strain htz1 0.98 | S. cerevisiae deletion strains, locus YOL147C, strain pex11, hits give low values 0.996 | S. cerevisiae deletion strains, locus YOR001W, strain rrp6, hits give low values 1.04 | S. cerevisiae deletion strains, locus YOR061W, strain CKA2, hits give low values 1.02 | S. cerevisiae deletion strains, locus YOR069W, strain VPS5, hits give low values 1.01 | S. cerevisiae deletion strains, locus YOR070C, strain gyp1, hits give low values 1 | S. cerevisiae deletion strains, locus YOR080W, strain dia2, hits give low values 1.03 | S. cerevisiae deletion strains, locus YOR083W, strain WHI5, hits give low values 1.01 | S. cerevisiae deletion strains, locus YOR106W, strain vam3, hits give low values 1.01 | S. cerevisiae deletion strains, locus YOR136W, strain idh2, hits give low values 0.994 | S. cerevisiae deletion strains, locus YOR144C, strain elg1, hits give low values 1 | S. cerevisiae deletion strains, locus YOR184W, strain ser1, hits give low values 1.03 | S. cerevisiae deletion strains, locus YOR231W, strain MKK1, hits give low values 0.993 | S. cerevisiae deletion strains, locus YOR265W, strain rbl2, hits give low values 1.01 | S. cerevisiae deletion strains, locus YOR270C, strain vph1, hits give low values 1.03 | S. cerevisiae deletion strains, locus YOR290C, strain snf2, hits give low values 0.988 | S. cerevisiae deletion strains, locus YOR316C, strain cot1, hits give low values 1.02 | S. cerevisiae deletion strains, locus YPL051W, strain arl3, hits give low values 1.01 | S. cerevisiae deletion strains, locus YPL078C, strain atp4, hits give low values 1.02 | S. cerevisiae deletion strains, locus YPL106C, strain sse1, hits give low values 1.02 | S. cerevisiae deletion strains, locus YPL240C, strain hsp82, hits give low values 1.01 | S. cerevisiae deletion strains, locus YPL241C, strain CIN2, hits give low values 1.02 | S. cerevisiae deletion strains, locus YPL256C, strain CLN2, hits give low values 0.966 | S. cerevisiae deletion strains, locus YPR119W, strain clb2, hits give low values 0.992 | S. cerevisiae deletion strains, locus YPR141C, strain kar3, hits give low values 0.987 | S. cerevisiae deletion strains, locus YPR163C, strain tif3, hits give low values 0.993 | S. cerevisiae deletion strains, locus YPR167C, strain met16, hits give low values 1.01 | S. cerevisiae deletion strains, strain wtn01, hits give low values 1 | S. cerevisiae strains, strain wild type, hits give low values 1.02
